Records with an inconclusive call do not appear. Calls of active or inactive are those of the source. Unless noted, the call rests on the fitted dose curve; in most records, active means well fitted curve in the direction sought with a large enough effect; inconclusive means small, poorly fitted or top-dose-only effect, or another doubt; inactive means no such curve, though single readings can be large; an effect the other way counts as inactive or inconclusive.
Key:
[1] = target: ATP-dependent 6-phosphofructokinase (Trypanosoma brucei brucei) (UniProt O15648); test: qHTS Assay to Find Inhibitors of T. brucei phosphofructokinase: hit validation (AID 492961);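 further: luminescence reports ADP formed as PFK phosphorylates fructose-6-phosphate with ATP; on the % scale 0 is the no-effect control and ±100 the full control effect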
Procedure, shortened: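 Measures ADP output of PFK (1.25 nM) at 0.1 mM ATP, 0.5 mM F6P, pH 8.0 TEA buffer with 5 mM MgCl2. No-enzyme wells define full inhibition; uninhibited enzyme wells define zero.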

[2] = target: Ubiquitin carboxyl-terminal hydrolase 1 (Homo sapiens) (UniProt O94782); test: Inhibitors of USP1/UAF1: Pilot qHTS (AID 504865);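 further: rhodamine fluorescence freed from ubiquitin-rhodamine substrate followed over time; top concentration of the series differs between compounds; on the % scale 0 is the no-effect control and ±100 the full control effect; nearly all actives have a fitted effect of over 35% in size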
Procedure, shortened: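 1nM USP1/UAF1 + cpd, 15 min RT; start w/ Ub-Rho 150nM final; kinetic FL 480/540 nm, 6 reads q60 s. Buffer 50mM HEPES pH 7.8, 0.5mM EDTA, 1mM TCEP, 0.01% Tween-20, 0.1 mg/ml BSA.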

[3] = target: Luciferin 4-monooxygenase (Photinus pyralis) (UniProt P08659); test: Biochemical firefly luciferase enzyme assay for NPC (AID 624030);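 further: purified P. pyralis luciferase at 10 nM with luciferin and ATP substrate; 0% = DMSO and -100% = full luciferase inhibition by PTC124 control; nearly all actives have a fitted effect of over 70% in size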
Procedure, shortened: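 Direct inhibition of firefly luciferase enzyme (10 nM final, 50 mM Tris Acetate) assessed by luminescence within 5 minutes. Percent activity scaled between DMSO and PTC124 positive control, with concentration-effect curves classified by fit quality and response.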

[4] = S16 Schwann cell PMP22 intronic element beta-lactamase assay (AID 624044; calls by dose curve;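 further: 0% = DMSO and -100% = potassium clavulanate positive control; nearly all actives have a fitted effect of over 15% in size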); details: S16 rat Schwann cells, PMP22 element beta-lactamase FRET, 24 h; ratio activity, negative = inhibition: at 38.3 µM (top of the series) unless noted
Procedure, shortened: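 Beta-lactamase reporter under a PMP22 intronic regulatory element in stable S16 rat Schwann cells; 24 h compound exposure. 460 nm blue signal normalized between DMSO (0%) and potassium clavulanate, with 535 nm FRET tracking viability; curves classed by r2 and response.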

[5] = Primary qHTS to identify inhibitors of SARS-CoV-2 cell entry (AID 1645846; calls by dose curve; further: potency means the concentration at half of the fitted maximal effect; nearly all actives have a fitted effect of over 45% in size); details: SARS-CoV-2 pseudovirus cell entry assay, luminescence; activity change, negative = inhibition: at 57.1 µM (top of the series) unless noted
Procedure, shortened: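 HEK293-ACE2 (Expi293F, stable hACE2), 1500 cells/well, o/n 37C; cpd 23 nL pin, 1 h; MLV-PP w/ SARS-CoV-2-S (Wuhan-Hu-1, Δ19 C-term); 48 h 37C; Bright-Glo luminescence; normalized vs S-PP and bald PP.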

[6] = target: Glutathione peroxidase 1 (Homo sapiens) (UniProt P07203); test: Primary qHTS Assay for Inhibitors of Recombinant Selenoprotein Glutathione Peroxidase 1 (GPX1) (AID 1845191); further: nearly all actives have a fitted effect of over 65% in size
Procedure, shortened: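 NADPH consumption tracked by fluorescence at 340/450 nm between t=0 and t=15 min, room temperature. Final mix: 10 nM GPX1, 100 nM glutathione reductase, 1 mM GSH, 0.5 mM NADPH, 0.5 mM cumene hydroperoxide, 0.01% BSA; 30 min compound–enzyme preincubation.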

[7] = target: Phospholipid hydroperoxide glutathione peroxidase GPX4 (Homo sapiens) (UniProt P36969); test: Primary qHTS Assay for Inhibitors of Recombinant Selenoprotein Glutathione Peroxidase 4 (GPX4) (AID 1845192); further: on the % scale 0 is the no-effect control and ±100 the full control effect; nearly all actives have a fitted effect of over 65% in size
Procedure, shortened: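 NADPH consumption followed by fluorescence at 340/450 nm, t=0 and after 15 min at room temperature. Reaction started with cumene hydroperoxide (0.5 mM final) after 30 min compound–GPX4 preincubation; final 200 nM GPX4, 100 nM GR, 1 mM GSH, 0.5 mM NADPH.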

[8] = qHTS profiling for inhibitors of Plasmodium falciparum proliferation (AID 504749); further: nearly all actives have a fitted effect of over 60% in size; further: potency means the concentration at half of the fitted maximal effect;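 on activity, negative = inhibition: 0% = DMSO vehicle and full inhibition = artemisinin control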; details: P. falciparum in erythrocytes, SYBR Green DNA, 72 h, at 28.7 µM (top of the series)
Procedure, shortened: (§1)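 In a 72 h erythrocytic culture (37 C, humidified, 5% CO2) at 2.5% hematocrit and 0.3% starting parasitemia, compounds were tested; SYBR Green I in detergent lysis buffer stained parasite DNA overnight.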

3D7 = test: as above; details: P. falciparum in erythrocytes, SYBR Green DNA, 72 h; series mostly up to 28.7 µM
Procedure, shortened: as §1

7G8 = test: as above; details: P. falciparum in erythrocytes, SYBR Green DNA, 72 h; series mostly up to 12.8 µM
Procedure, shortened: as §1

AA1029 = test: as above; details: P. falciparum in erythrocytes, SYBR Green DNA, 72 h; series mostly up to 28.7 µM
Procedure, shortened: as §1

ATS189 = test: as above; details: P. falciparum in erythrocytes, SYBR Green DNA, 72 h; series mostly up to 28.7 µM
Procedure, shortened: as §1

ATS95 = test: as above; details: P. falciparum in erythrocytes, SYBR Green DNA, 72 h; series mostly up to 28.7 µM
Procedure, shortened: as §1

C2A = test: as above; details: P. falciparum in erythrocytes, SYBR Green DNA, 72 h; series mostly up to 28.7 µM
Procedure, shortened: as §1

CP185 = test: as above; details: P. falciparum in erythrocytes, SYBR Green DNA, 72 h; series mostly up to 28.7 µM
Procedure, shortened: as §1

CP191 = test: as above; details: P. falciparum in erythrocytes, SYBR Green DNA, 72 h; series mostly up to 28.7 µM
Procedure, shortened: as §1

CP192 = test: as above; details: P. falciparum in erythrocytes, SYBR Green DNA, 72 h; series mostly up to 28.7 µM
Procedure, shortened: as §1

CP194 = test: as above; details: P. falciparum in erythrocytes, SYBR Green DNA, 72 h; series mostly up to 28.7 µM
Procedure, shortened: as §1

CP201 = test: as above; details: P. falciparum in erythrocytes, SYBR Green DNA, 72 h; series mostly up to 28.7 µM
Procedure, shortened: as §1

CP211 = test: as above; details: P. falciparum in erythrocytes, SYBR Green DNA, 72 h; series mostly up to 28.7 µM
Procedure, shortened: as §1

CP215 = test: as above; details: P. falciparum in erythrocytes, SYBR Green DNA, 72 h; series mostly up to 28.7 µM
Procedure, shortened: as §1

CP217 = test: as above; details: P. falciparum in erythrocytes, SYBR Green DNA, 72 h; series mostly up to 28.7 µM
Procedure, shortened: as §1

CP238 = test: as above; details: P. falciparum in erythrocytes, SYBR Green DNA, 72 h; series mostly up to 28.7 µM
Procedure, shortened: as §1

CP247 = test: as above; details: P. falciparum in erythrocytes, SYBR Green DNA, 72 h; series mostly up to 28.7 µM
Procedure, shortened: as §1

CP250 = test: as above; details: P. falciparum in erythrocytes, SYBR Green DNA, 72 h; series mostly up to 12.8 µM
Procedure, shortened: as §1

CP252 = test: as above; details: P. falciparum in erythrocytes, SYBR Green DNA, 72 h; series mostly up to 12.8 µM
Procedure, shortened: as §1

CP256 = test: as above; details: P. falciparum in erythrocytes, SYBR Green DNA, 72 h; series mostly up to 28.7 µM
Procedure, shortened: as §1

CP260 = test: as above; details: P. falciparum in erythrocytes, SYBR Green DNA, 72 h; series mostly up to 28.7 µM
Procedure, shortened: as §1

CP262 = test: as above; details: P. falciparum in erythrocytes, SYBR Green DNA, 72 h; series mostly up to 28.7 µM
Procedure, shortened: as §1

CP265 = test: as above; details: P. falciparum in erythrocytes, SYBR Green DNA, 72 h; series mostly up to 12.8 µM
Procedure, shortened: as §1

CP266 = test: as above; details: P. falciparum in erythrocytes, SYBR Green DNA, 72 h; series mostly up to 12.8 µM
Procedure, shortened: as §1

CP268 = test: as above; details: P. falciparum in erythrocytes, SYBR Green DNA, 72 h; series mostly up to 28.7 µM
Procedure, shortened: as §1

CP269 = test: as above; details: P. falciparum in erythrocytes, SYBR Green DNA, 72 h; series mostly up to 28.7 µM
Procedure, shortened: as §1

CP286 = test: as above; details: P. falciparum in erythrocytes, SYBR Green DNA, 72 h; series mostly up to 28.7 µM
Procedure, shortened: as §1

CP291 = test: as above; details: P. falciparum in erythrocytes, SYBR Green DNA, 72 h; series mostly up to 28.7 µM
Procedure, shortened: as §1

CP297 = test: as above; details: P. falciparum in erythrocytes, SYBR Green DNA, 72 h; series mostly up to 28.7 µM
Procedure, shortened: as §1

CP305 = test: as above; details: P. falciparum in erythrocytes, SYBR Green DNA, 72 h; series mostly up to 28.7 µM
Procedure, shortened: as §1

CP315 = test: as above; details: P. falciparum in erythrocytes, SYBR Green DNA, 72 h; series mostly up to 28.7 µM
Procedure, shortened: as §1

CP325 = test: as above; details: P. falciparum in erythrocytes, SYBR Green DNA, 72 h; series mostly up to 28.7 µM
Procedure, shortened: as §1

CP329 = test: as above; details: P. falciparum in erythrocytes, SYBR Green DNA, 72 h; series mostly up to 28.7 µM
Procedure, shortened: as §1

CP335 = test: as above; details: P. falciparum in erythrocytes, SYBR Green DNA, 72 h; series mostly up to 12.8 µM
Procedure, shortened: as §1

DFO2036 = test: as above; details: P. falciparum in erythrocytes, SYBR Green DNA, 72 h; series mostly up to 28.7 µM
Procedure, shortened: as §1

DIV14 = test: as above; details: P. falciparum in erythrocytes, SYBR Green DNA, 72 h; series mostly up to 28.7 µM
Procedure, shortened: as §1

Dd2 = test: as above; details: P. falciparum in erythrocytes, SYBR Green DNA, 72 h; series mostly up to 28.7 µM
Procedure, shortened: as §1

ECU = test: as above; details: P. falciparum in erythrocytes, SYBR Green DNA, 72 h; series mostly up to 28.7 µM
Procedure, shortened: as §1

FAB9 = test: as above; details: P. falciparum in erythrocytes, SYBR Green DNA, 72 h; series mostly up to 28.7 µM
Procedure, shortened: as §1

GB4 = test: as above; details: P. falciparum in erythrocytes, SYBR Green DNA, 72 h; series mostly up to 28.7 µM
Procedure, shortened: as §1

ICS = test: as above; details: P. falciparum in erythrocytes, SYBR Green DNA, 72 h; series mostly up to 28.7 µM
Procedure, shortened: as §1

JCK = test: as above; details: P. falciparum in erythrocytes, SYBR Green DNA, 72 h; series mostly up to 28.7 µM
Procedure, shortened: as §1

P94_40 = test: as above; details: P. falciparum in erythrocytes, SYBR Green DNA, 72 h; series mostly up to 28.7 µM
Procedure, shortened: as §1

PC49 = test: as above; details: P. falciparum in erythrocytes, SYBR Green DNA, 72 h; series mostly up to 28.7 µM
Procedure, shortened: as §1

TAB109 = test: as above; details: P. falciparum in erythrocytes, SYBR Green DNA, 72 h; series mostly up to 12.8 µM
Procedure, shortened: as §1

TAB113 = test: as above; details: P. falciparum in erythrocytes, SYBR Green DNA, 72 h; series mostly up to 28.7 µM
Procedure, shortened: as §1

Sequence of Ubiquitin carboxyl-terminal hydrolase 1 (Homo sapiens) (O94782 whole entry, looked up): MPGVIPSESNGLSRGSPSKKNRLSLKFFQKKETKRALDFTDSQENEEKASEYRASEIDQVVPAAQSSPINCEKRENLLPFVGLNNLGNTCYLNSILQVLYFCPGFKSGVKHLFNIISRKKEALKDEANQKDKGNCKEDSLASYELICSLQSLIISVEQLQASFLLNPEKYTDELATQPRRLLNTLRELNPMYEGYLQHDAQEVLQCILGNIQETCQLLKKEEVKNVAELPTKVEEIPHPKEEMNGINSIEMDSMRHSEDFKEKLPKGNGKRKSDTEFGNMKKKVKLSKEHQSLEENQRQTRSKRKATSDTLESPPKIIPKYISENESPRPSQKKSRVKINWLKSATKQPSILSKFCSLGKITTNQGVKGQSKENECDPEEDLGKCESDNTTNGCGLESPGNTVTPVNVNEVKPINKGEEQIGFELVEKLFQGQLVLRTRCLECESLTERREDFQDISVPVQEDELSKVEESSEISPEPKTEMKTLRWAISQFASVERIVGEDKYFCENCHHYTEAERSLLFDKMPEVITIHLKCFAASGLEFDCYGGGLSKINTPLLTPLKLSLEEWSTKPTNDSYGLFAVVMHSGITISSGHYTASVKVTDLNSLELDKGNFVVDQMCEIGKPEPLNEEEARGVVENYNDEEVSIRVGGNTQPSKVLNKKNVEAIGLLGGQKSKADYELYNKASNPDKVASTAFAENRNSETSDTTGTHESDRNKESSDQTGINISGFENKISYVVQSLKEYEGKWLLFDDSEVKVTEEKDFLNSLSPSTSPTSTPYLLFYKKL
Sequence of Phospholipid hydroperoxide glutathione peroxidase GPX4 (Homo sapiens) (P36969 whole entry, looked up): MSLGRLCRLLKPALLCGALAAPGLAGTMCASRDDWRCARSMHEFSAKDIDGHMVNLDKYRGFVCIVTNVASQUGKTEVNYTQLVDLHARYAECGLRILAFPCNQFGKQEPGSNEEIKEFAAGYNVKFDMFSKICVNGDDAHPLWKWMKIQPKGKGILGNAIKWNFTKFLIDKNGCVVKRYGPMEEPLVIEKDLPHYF
Sequence of ATP-dependent 6-phosphofructokinase (Trypanosoma brucei brucei) (O15648 whole entry, looked up): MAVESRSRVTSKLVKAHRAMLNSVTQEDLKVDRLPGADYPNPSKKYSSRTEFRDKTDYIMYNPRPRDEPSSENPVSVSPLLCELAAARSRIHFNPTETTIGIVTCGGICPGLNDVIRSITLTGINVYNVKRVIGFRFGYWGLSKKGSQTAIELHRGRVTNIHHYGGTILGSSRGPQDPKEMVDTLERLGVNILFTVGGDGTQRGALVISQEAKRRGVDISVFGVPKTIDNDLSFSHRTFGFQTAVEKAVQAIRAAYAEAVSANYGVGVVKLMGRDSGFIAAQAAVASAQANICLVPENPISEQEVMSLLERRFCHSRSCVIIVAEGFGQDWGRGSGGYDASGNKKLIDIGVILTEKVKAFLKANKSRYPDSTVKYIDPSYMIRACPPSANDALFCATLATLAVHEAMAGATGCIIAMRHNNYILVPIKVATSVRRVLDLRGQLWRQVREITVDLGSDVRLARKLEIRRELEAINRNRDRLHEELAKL
Sequence of Luciferin 4-monooxygenase (Photinus pyralis) (P08659 whole entry, looked up): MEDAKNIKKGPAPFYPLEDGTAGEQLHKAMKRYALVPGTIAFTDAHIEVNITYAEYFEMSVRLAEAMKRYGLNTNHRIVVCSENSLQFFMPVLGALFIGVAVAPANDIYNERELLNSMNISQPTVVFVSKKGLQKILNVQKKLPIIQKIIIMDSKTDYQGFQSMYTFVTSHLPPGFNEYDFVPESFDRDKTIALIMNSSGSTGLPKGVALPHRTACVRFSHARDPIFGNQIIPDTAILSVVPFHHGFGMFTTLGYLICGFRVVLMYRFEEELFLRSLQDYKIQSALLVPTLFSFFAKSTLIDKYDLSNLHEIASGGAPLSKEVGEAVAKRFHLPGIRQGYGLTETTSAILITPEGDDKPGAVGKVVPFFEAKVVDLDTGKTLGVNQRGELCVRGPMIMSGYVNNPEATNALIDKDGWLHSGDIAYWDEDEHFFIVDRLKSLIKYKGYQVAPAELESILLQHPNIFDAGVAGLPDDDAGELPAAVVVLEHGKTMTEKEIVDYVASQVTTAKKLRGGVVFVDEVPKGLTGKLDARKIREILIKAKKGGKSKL
Sequence of Glutathione peroxidase 1 (Homo sapiens) (P07203 whole entry, looked up): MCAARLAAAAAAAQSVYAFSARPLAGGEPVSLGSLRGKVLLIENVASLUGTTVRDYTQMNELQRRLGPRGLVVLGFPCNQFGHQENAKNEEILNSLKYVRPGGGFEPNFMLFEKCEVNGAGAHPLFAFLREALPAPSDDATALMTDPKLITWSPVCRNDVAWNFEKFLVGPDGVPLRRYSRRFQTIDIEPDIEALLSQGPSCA

C[C@]12CC[C@H](O)C[C@H]1CCC1C2CC[C@]2(C)[C@@H](c3ccc(=O)oc3)C[C@H]3O[C@]132 (some centres undefined)
inactive: Potency [1] | Potency [2] | Potency [3] | Potency [4] | Potency [6] | Potency [7] | activity, negative = inhibition ([8]; parasite line A) -25.7% | activity, negative = inhibition ([8]; parasite line B) -8.73% | Potency (3D7) | Potency (AA1029) | Potency (ATS189) | Potency (ATS95) | Potency (C2A) | Potency (CP185) | Potency (CP191) | Potency (CP192) | Potency (CP194) | Potency (CP201) | Potency (CP211) | Potency (CP215) | Potency (CP217) | Potency (CP238) | Potency (CP247) | Potency (CP250) | Potency (CP252) | Potency (CP256) | Potency (CP260) | Potency (CP262) | Potency (CP265) | Potency (CP266) | Potency (CP268) | Potency (CP269) | Potency (CP286) | Potency (CP291) | Potency (CP297) | Potency (CP305) | Potency (CP315) | Potency (CP325) | Potency (CP329) | Potency (CP335) | Potency (DFO2036) | Potency (Dd2) | Potency (ECU) | Potency (FAB9) | Potency (GB4) | Potency (JCK) | Potency (P94_40) | Potency (PC49) | Potency (TAB109) | Potency (TAB113)
active: Potency [5] 7.08 µM | Potency (7G8) 11.2 µM | Potency (DIV14) 13.5 µM | Potency (ICS) 7.08 µM

— PubChem BioAssay (NCATS)
